Measurements reported in the supplement of paper PMC6555819.

Each sequence was assayed on FXR:RXRa (NR concentration 270 nM, RXRa partner concentration 90 nM) (assay: PBM binding z-score (relative to random genomic background probes); higher = stronger binding; sequences stand for … in GC…GCGATTGACAGCGTAGAATGAAGG).
How it was run: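 Random background probes are the reference for binding z-scores. These scores derive from regression-normalized fluorescence on custom Agilent 4×180K protein-binding microarrays incubated 1 h with ligand-free nuclear receptor dimers. Binding was detected with antibodies against each partner (one per run).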

| Sequence | PBM binding z-score |
| --- | --- |
| TAGCTTAGGTCATGGGCCAGTATACCACGCGAAC | 4.7 |
| ACAGACAGGTGATGAAGGTAACTCGGGCTATCAT | -0.17 |
| GCTGCTAGGTCAGGTTGGTCACCTAACGGGTACG | 1.01 |
| ATCTCTAGGTAACAAGTCCAGTGAAAGAGAGGAC | 0.652 |
| CCTTACGGGTCACTCCAGGGTATAGCATCGGAGT | 4.69 |
| TCTGCAAGGTCAACGATGGTCAGCTAATCTGCTA | 6.64 |
| CCGAGTAGGTTATTGGGCATTCAGGCAACGGTGA | 0.0641 |
| TCATGTAGGTAAATGCTAGGTGAAAGTCCGATCT | 0.737 |
| ACTTACGGGTCAACGAGGTTATAGTACGCGTATA | 6.84 |
| TAGCCTAGGTCATTGGGCCAGTATTGTACGCATC | 4.48 |
| GCTTACGGGTCAAAGGTTATAGCTTGAATAGAAT | 6.94 |
| CCGACTGGGGCATGAGGTTACCATAAGCCAGCCC | 0.319 |
| TCGAGTACGTTAGGGGCATTCAGAATGGCGTCGA | -0.212 |
| TCTTGTAGATCTAAGGTTAAGAAAGCCGAAGCCT | 0.97 |
| CCGAGTAGGTTATAGGGCATTCAGGCAACGGTGA | 0.59 |
| GTGACTGGGGCATCAGCAGGTTACCATAACTTAA | 0.0842 |
| CCTTACGGGTCACTACAGGTTATAGCATCGGAGT | 4.92 |
| AGAATGAGGTTGTTAAGATCAGGGAATTGCGGTC | 0.00995 |
| ACTAGCCGGCCAAGGGTCACTCAAGATTAGTCCG | 2.41 |
| CAAACTAGGTCAAGGTCACAGTCGGTTTGTGCCA | 6.76 |

| Sequence | PBM binding z-score |
| --- | --- |
| AGAATGAGGTTATACGGAGATCAGGGAAGAAAGT | 2.36 |
| CTCGAAAGGTTGGTTGAGGTGAGTATACGGATAA | 1.15 |
| AGTCAAAGTTCAGGACGAGGTAACTTAAAGCACG | 4.45 |
| TCTCGGAGGACACTAAGGTCAGAGCTTTCCAGAG | 1.87 |
| GGAAGGAGGGCAAAGTTGATAGCATCTGTCGACG | 1.43 |
| ATCGAAAGGTCGTGAGGTGAGTCTACAGAAAGGC | 4.96 |
| AGTCAAAGTTCATCTAGGTACCGTAAGATATGCT | 6.55 |
| AGAATGAGGCTATTAAGATCAGGGAATTGCGGTC | -0.289 |
| TCGAGTAGGTTAGTGGCATTCAGAATGGCGTCGA | -0.429 |
| CCTAGCAGGCCAGGGTCCCTCAAGCATTTCGCTT | -0.373 |
| TCATATAGGTAAACAGGTCAAAGTCCGTAAGTTA | 2.74 |
| CGAACTAGTTCAGAACAGGACAGTGAAGGATGAT | 0.0852 |
| TCATATAGGTAAACAGGTGAATGTCCGTAAGTTA | 0.832 |
| ATCTCTAGGTAACAAGTTCAGGGAAAGAGAGGAC | 1.08 |
| AGAACGAGGACAATGAGTTGATAGCACGGGTGGC | -0.125 |
| AGAGTGAGGTTAAGATCAGGGAAACAGAATACAT | 2.54 |
| CCTACTGGGCCATCAGGTCATCGATATCAACGTT | 1.37 |
| TCTAGTTGGTCAAAGGTCACTCACTCGAAATGCG | 5.38 |
| CGTCCAAGGTCAAGGTAAGTGAAAGAGACTCGAA | 7.13 |
